Results taken from PubChem BioAssay.
Active and inactive are the calls of the source.

Biological target: NADPH oxidase 4 (Homo sapiens) (UniProt Q9NPH5)
Assay: compounds shifting NOX4 Amplex Red fluorescence – cell-based, HEK293-NOX4, tetracycline-induced, NOX inhibitor project, primary screen (AID 1160)
Conditions: HEK293-NOX4, Amplex Red H2O2 fluorescence, 45 min; higher = more signal, called active from +8 up or from −8 down

Sequence of NADPH oxidase 4 (Homo sapiens) (Q9NPH5 whole entry, looked up): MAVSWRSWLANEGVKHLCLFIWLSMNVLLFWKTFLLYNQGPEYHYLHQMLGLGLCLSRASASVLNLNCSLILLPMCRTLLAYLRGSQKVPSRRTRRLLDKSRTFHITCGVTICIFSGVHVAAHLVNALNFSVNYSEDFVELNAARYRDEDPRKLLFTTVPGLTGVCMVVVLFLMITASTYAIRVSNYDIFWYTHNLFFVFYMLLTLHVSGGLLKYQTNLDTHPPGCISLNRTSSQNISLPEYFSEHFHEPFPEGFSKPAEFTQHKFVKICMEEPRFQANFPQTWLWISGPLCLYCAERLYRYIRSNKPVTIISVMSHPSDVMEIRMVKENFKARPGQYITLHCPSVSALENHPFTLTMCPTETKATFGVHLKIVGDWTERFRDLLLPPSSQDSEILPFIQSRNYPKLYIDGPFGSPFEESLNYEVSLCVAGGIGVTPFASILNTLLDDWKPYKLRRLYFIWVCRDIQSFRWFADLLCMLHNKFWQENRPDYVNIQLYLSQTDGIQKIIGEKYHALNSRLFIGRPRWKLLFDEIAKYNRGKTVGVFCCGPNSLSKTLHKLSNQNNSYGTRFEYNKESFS

| SMILES | z-score |
| --- | --- |
| CC(=O)NCCCC[C@@H]1NC(=O)[C@@H]2C[C@H](C(=O)NCCCCCCNC(=O)CS)[C@H](c3cccc(OCCO)c3)N2C1=O | 0.157 (inactive) |
| COCCOC(=O)N1C(=O)[C@@]2(c3cc(C#CC4=CCCCC4)ccc31)[C@H](C(=O)N1CCc3cc(OC)c(OC)cc3C1)[C@H]1C(=O)O[C@H](c3ccccc3)[C@H](c3ccccc3)N1[C@@H]2c1ccc(OCCO)cc1 | 1.18 (inactive) |
| COCCOC(=O)N1C(=O)[C@@]2(c3cc(C#CC4=CCCCC4)ccc31)[C@H](C(=O)Nc1nc3ccccc3s1)[C@H]1C(=O)O[C@H](c3ccccc3)[C@H](c3ccccc3)N1[C@@H]2c1ccccc1OCCO | 0.056 (inactive) |
| COc1ccc(C(O)C2C=CC3C(=O)N(c4ccccc4)C(=O)C3N2Nc2ccc(C(C)C)cc2)cc1OCc1ccccc1 (stereo unspecified) | -2.55 (inactive) |

Biological target: NADPH oxidase 5 (Homo sapiens) (UniProt Q96PH1)
Sequence (Q96PH1 whole entry, looked up): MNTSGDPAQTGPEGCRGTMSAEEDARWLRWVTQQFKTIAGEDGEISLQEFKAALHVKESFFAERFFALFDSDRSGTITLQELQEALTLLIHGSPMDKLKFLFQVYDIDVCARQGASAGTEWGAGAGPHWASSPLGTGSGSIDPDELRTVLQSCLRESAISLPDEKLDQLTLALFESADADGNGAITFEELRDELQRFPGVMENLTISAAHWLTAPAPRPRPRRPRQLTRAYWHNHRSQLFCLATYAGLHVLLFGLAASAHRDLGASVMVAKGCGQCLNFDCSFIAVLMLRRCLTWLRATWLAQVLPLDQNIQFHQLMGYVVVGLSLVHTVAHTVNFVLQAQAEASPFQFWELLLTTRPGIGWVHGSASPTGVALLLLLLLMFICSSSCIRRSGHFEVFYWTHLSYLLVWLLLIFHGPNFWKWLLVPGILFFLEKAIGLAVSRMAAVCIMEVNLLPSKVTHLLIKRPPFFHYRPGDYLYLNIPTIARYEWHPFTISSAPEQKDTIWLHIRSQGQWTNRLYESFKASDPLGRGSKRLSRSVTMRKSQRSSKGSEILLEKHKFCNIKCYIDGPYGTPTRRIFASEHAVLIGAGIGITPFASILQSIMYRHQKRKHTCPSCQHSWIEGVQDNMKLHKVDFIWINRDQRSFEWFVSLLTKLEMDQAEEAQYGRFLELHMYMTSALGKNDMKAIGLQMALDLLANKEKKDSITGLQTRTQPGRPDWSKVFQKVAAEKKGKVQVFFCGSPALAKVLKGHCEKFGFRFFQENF
Assay: compounds shifting NOX5 Amplex Red fluorescence – cell-based, HEK293-NOX5, NOX inhibitor project, primary screen (AID 1161)
Conditions: HEK293-NOX5, ionomycin, 45 min, higher = more signal

| SMILES | z-score |
| --- | --- |
| CN(C)C(=O)[C@]1(Cc2ccccc2N=[N+]=[N-])N=C(c2ccc(OCCCO)cc2)O[C@@H]1c1ccccc1 | -1.67 |
| CCCCCC1=C2CNC(CCC)(C(=O)OC)C=C2C(C)C1=O (stereo unspecified) | -3.63 |
| COCCOC(=O)N1C(=O)[C@@]2(c3cc(C#CCCO)ccc31)[C@H](C(=O)N1CCc3cc(OC)c(OC)cc3C1)[C@H]1C(=O)O[C@H](c3ccccc3)[C@H](c3ccccc3)N1[C@@H]2c1ccc(O)cc1 | 1.29 |
| O=C(NCc1ccccc1)[C@@]1(Cc2ccccc2)N=C(c2ccc(OCCCO)cc2)O[C@H]1c1ccccc1 | 0.756 |
| CC(C)c1ccc(NN2C(C(O)c3cc(C(F)(F)F)cc(C(F)(F)F)c3)C=CC3C(=O)N(c4ccccc4)C(=O)C32)cc1 (stereo unspecified) | -4.2 |
| CN1C(=O)[C@]2(Cc3ccccc3)N=C(c3ccc(OCCCO)cc3)O[C@@H]2c2ccccc21 | -1.93 |
| CC(C)(C)OC(=O)CC[C@]1(C(=O)NCC(O)CO)COC(c2ccc(OCCCO)cc2)=N1 (stereo partly specified) | -0.519 |
| CCOC(=O)C[C@H]1[C@H](OC(=O)c2cc3ccccc3oc2=O)[C@@H](NC(=O)Cc2ccc(OC)cc2)c2cc(OCCCO)ccc2N1C(=O)c1ccccc1 | -0.286 |
| COc1ccc(CCNC(=O)[C@@]2(Sc3ccc(C)cc3)CC(=O)N(C3CCCCC3)[C@@H]2c2ccc(CO)cc2I)cc1 | 2.1 |
| COc1ccc(C(=O)O[C@H]2CC[C@]3(C)C4=C(CCC3C2(C)C)[C@]2(C)CC[C@H]([C@H](C)CCCC(C)C)[C@@]2(C)CC4)cc1 (stereo partly specified) | 0.467 |
| CCOC(=O)C[C@H]1[C@H](OC(=O)Cc2ccc3c(c2)OCO3)[C@@H](NC(=O)c2ccc3ccccc3c2)c2cc(OCCCO)ccc2N1C(=O)c1ccccc1 | -2.56 |
| CCN(CC)c1ccc(N2CC=CC34O[C@@H]5/C=C\CCCOC(=O)C5[C@H]3C(=O)N(CCO)[C@@H]4C2=O)cc1 (stereo partly specified) | 0.733 |
| C=CCNC(=O)[C@@H]1[C@H]2C(=O)O[C@H](c3ccccc3)[C@H](c3ccccc3)N2[C@H](c2ccccc2OCCO)[C@@]12C(=O)N(C(=O)OCCOC)c1ccc(C#CCNC(N)=O)cc12 | -0.131 |
| O=C1C[C@]2(c3ccc([N+](=O)[O-])cc3)C(=O)N(CCN3CCOCC3)c3cc(CO)ccc3[C@H]2N1C1CCCCC1 | 1.18 |
| CN1C(=O)C2C=CC(C(O)C3CC=CCC3)N(NC(=O)OC(C)(C)C)C2C1=O (stereo unspecified) | -0.716 |
| COCCCNC(=O)C1N=C(c2ccc(OCCCO)cc2)N(c2ccccc2)O1 (stereo unspecified) | -0.819 |
| C=C(COC)/C(=C/C[C@H](OC(=O)c1ccncc1)c1ccc(OCCO)cc1)c1cnc2ccccc2c1 | -0.608 |
| C=CC[C@@]1(C(=O)N(C)C)N=C(c2ccc(OCCCO)cc2)O[C@@H]1c1ccccc1N=[N+]=[N-] | 0.446 |
| C=CCOC(=O)[C@H]1[C@@H]2C(=O)O[C@@H](c3ccccc3)[C@@H](c3ccccc3)N2[C@@H](c2ccc(OCCOC(=O)[C@@H]3C[C@@H]4C(=O)N[C@@H](CCCC[N+](C)(C)C)C(=O)N4[C@@H]3c3ccc(O)cc3)cc2)[C@]12C(=O)Nc1ccccc12 | 1.41 |
| O=C1NC(=O)C2C1C=CC(C(O)c1cccc3ccccc13)N2Nc1ccccn1 (stereo unspecified) | -2.36 |
| COc1ccc(C(=O)Nc2cccc(CN3C(=O)[C@]4(O[C@H](CCO)[C@@H]([Si](C)(C)c5ccc(OC)cc5)[C@@H]4C)c4ccccc43)c2)cc1 | -3.1 |
| COC(=O)c1c(CC[C@@H](CO)NC(=O)N2CCC[C@H]2Cn2cc(-c3ccccn3)nn2)oc(C(C)=O)c1C(=O)OC | -1.84 |
